The supplement of paper PMC13380429

Test system: Vero E6 infected with SARS-CoV-2
Test: inhibition of SARS-CoV-2 cytopathic effect; higher = more antiviral protection, active = above 15
Details: 48 h

SMILES	inhibition of SARS-CoV-2 cytopathic effect (1 nM)	inhibition of SARS-CoV-2 cytopathic effect (8.33 nM)	inhibition of SARS-CoV-2 cytopathic effect (100 nM)	inhibition of SARS-CoV-2 cytopathic effect (833.33 nM)	inhibition of SARS-CoV-2 cytopathic effect (10000 nM)
CC(=O)[C@H]1CC[C@H]2[C@@H]3CC[C@H]4C[C@](C)(O)CC[C@]4(C)[C@H]3CC[C@]12C [ganaxolone]	-0.23% (inactive)	4.47% (inactive)	1.85% (inactive)	0.7% (inactive)	0.84% (inactive)
CC(C)CNc1ccnc(NCc2csc(-c3ccccc3)n2)n1	0.06% (inactive)	1.07% (inactive)	0.03% (inactive)	0.39% (inactive)	-2.77% (inactive)
Cc1noc(NS(=O)(=O)c2ccc(N)cc2)c1C [sulfafurazole]	-0.27% (inactive)	-1.19% (inactive)	0.89% (inactive)	-1.49% (inactive)	0.12% (inactive)
COc1ccc2[nH]c([S@@+]([O-])Cc3ncc(C)c(OC)c3C)nc2c1 [esomeprazole]	-1.94% (inactive)	-1.72% (inactive)	-0.5% (inactive)	-0.9% (inactive)	0.21% (inactive)
CC(C)=CCC/C(C)=C/CC/C(C)=C/CC[C@]1(C)CCc2cc(O)cc(C)c2O1 [delta-tocotrienol]	0.39% (inactive)	-1.44% (inactive)	2.83% (inactive)	7.95% (inactive)	2.88% (inactive)
N=C(N)SCCc1c[nH]cn1 [imetit]	-0.58% (inactive)	-0.44% (inactive)	-2.84% (inactive)	-2.2% (inactive)	-1.05% (inactive)
Clc1ccc2c(NCCNc3ccnc4cc(Cl)ccc34)ccnc2c1	-2.64% (inactive)	0.71% (inactive)	5.21% (inactive)	0.16% (inactive)	0% (inactive)
C[C@@H](O)[C@H]1C(=O)N2C(C(=O)[O-])=C(SC3Cn4cnc[n+]4C3)[C@H](C)[C@H]12 (stereo not given in full) [biapenem]	-2.15% (inactive)	-0.04% (inactive)	0.1% (inactive)	0.63% (inactive)	-0.14% (inactive)
O=[N+]([O-])c1cn2c(n1)OC[C@@H](OCc1ccc(OC(F)(F)F)cc1)C2 [pretomanid]	0.26% (inactive)	0.54% (inactive)	-0.43% (inactive)	-0.88% (inactive)	0.65% (inactive)
CCOC(=O)Nc1ccc(NCc2c(C)cc(C)cc2C)cc1N	0.63% (inactive)	1.07% (inactive)	-0.41% (inactive)	-0.67% (inactive)	2.16% (inactive)
CC[C@@H](C(=O)[C@@H](C)[C@@H](O)[C@H](C)[C@@H]1O[C@@H]([C@@H](CC)C(=O)O)CC[C@@H]1C)[C@H]1O[C@]2(C=C[C@@H](O)[C@]3(CC[C@@](C)([C@H]4CC[C@](O)(CC)[C@H](C)O4)O3)O2)[C@H](C)C[C@@H]1C [Salinomycin (Procoxacin)]	-2.73% (inactive)	0.16% (inactive)	4.82% (inactive)	50.9% (active)	57% (active)
Nc1ncnc2c1ncn2CCOCP(=O)(O)O [adefovir]	6.28% (inactive)	4.07% (inactive)	2.27% (inactive)	0.75% (inactive)	2.85% (inactive)
O=C(O)C1CN(Cc2ccc(-c3nc4cc(Cc5ccccc5F)ccc4s3)c(F)c2)C1	1.34% (inactive)	1.1% (inactive)	2.02% (inactive)	0.03% (inactive)	1.58% (inactive)
COc1cccc(-c2ccc(NC(=O)C3=C(C(=O)O)CCC3)c(F)c2)c1	2.25% (inactive)	3.22% (inactive)	2.16% (inactive)	5.63% (inactive)	4.97% (inactive)
Cn1cc(C(F)(F)F)nc1-c1ccc(OCC(O)CNCCOc2ccc(O)c(C(N)=O)c2)cc1 (stereo not given)	-0.25% (inactive)	-0.6% (inactive)	0.3% (inactive)	-1.37% (inactive)	1.34% (inactive)
O=C(Nc1cccnc1)c1cc(-c2ccnc(F)c2)ccc1OCc1ccccc1	2.42% (inactive)	-0.98% (inactive)	4.16% (inactive)	4.08% (inactive)	3.44% (inactive)
CCn1cc(-c2cccc(C(F)(F)F)c2)c2sc(C(=N)NC3CCS(=O)(=O)CC3)cc2c1=O	1.59% (inactive)	3.81% (inactive)	1.38% (inactive)	0.93% (inactive)	-7.19% (inactive)
CCCCC/C=C\C/C=C\CCCCCCCC(=O)NCCCC(=O)O [GABA-linoleamide]	0.87% (inactive)	4.17% (inactive)	1.92% (inactive)	-0.22% (inactive)	-0.15% (inactive)
